Test results: PubChem BioAssay (Tox21)
Results filed as inconclusive are left out. The source made the active and inactive calls. Unless noted, the call rests on the fitted dose curve; in most records, active means well fitted curve in the direction sought with a large enough effect in the repeat runs; inconclusive means weak or mixed curves; inactive means no such curve, though single readings can be large; an effect the other way counts as inactive or inconclusive.

Tests used:
[1] = qHTS assay to identify small molecule antagonists of the TGF-beta/Smad signaling pathway - cell viability counter screen (AID 1346824); further: nearly all actives have a fitted effect of over 50% in size
Summary of the method: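 Cytotoxicity counter-screen run in the same wells as the beta-lactamase Smad reporter read: CellTiter-Glo luminescence after 30 min at room temperature. HEK 293T SBE-bla cells had 5 hr compound exposure at 37 C with TGF-beta1 (0.25 ng/mL stock).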

[2] = qHTS assay to identify small molecule agonists of the TGF-beta/Smad signaling pathway - cell viability counter screen (AID 1346829); further: top concentration of the series differs between compounds; nearly all actives have a fitted effect of over 45% in size
Summary of the method: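 After overnight seating at 37 C and 5% CO2, reporter cells got compounds for 5 hr and FRET substrate for 2 hr; cell viability then came from CellTiter-Glo luminescence.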

[3] = Human pregnane X receptor (PXR) small molecule agonists, qHTS cell viability counter screen (AID 1346977); further: nearly all actives have a fitted effect of over 50% in size
Summary of the method: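 Tox21 qHTS format; PXR-Luc HepG2, 2,000/well, charcoal-stripped FBS 5%. Cpd exposure 24hr. Read: CellTiter-Fluor fluorescence, multiplexed with luciferase.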

[4] = Caspase-3/7 induction in HepG2 cells by small molecules, qHTS assay (AID 1346978); further: nearly all actives have a fitted effect of over 15% in size
Summary of the method: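 Caspase-3/7 induction was measured by Caspase-Glo 3/7 luminescence (30 min, room temperature) after a 17 hr compound exposure of wild-type HepG2 cells seeded at 2,000 per well and pre-incubated 5 hr.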

[5] = Caspase-3/7 induction in CHO-K1 cells by small molecules, qHTS cell viability counter screen (AID 1346979); further: nearly all actives have a fitted effect of over 35% in size
Summary of the method: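 CellTiter-Fluor viability check, qHTS format: wild-type CHO-K1, 16hr compound treatment, 1hr reagent incubation, fluorescence read.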

[6] = Caspase-3/7 induction in CHO-K1 cells by small molecules, qHTS assay (AID 1346980); further: nearly all actives have a fitted effect of over 15% in size
Summary of the method: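 Luminescent Caspase-Glo 3/7 read (30min, room temperature) quantified apoptosis induction. Cells were wild-type CHO-K1, treated with compound for 17hr at 37 C and 5% CO2.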

[7] = Caspase-3/7 induction in HepG2 cells by small molecules, qHTS cell viability counter screen (AID 1346981); further: series mostly up to about 92 µM; nearly all actives have a fitted effect of over 30% in size
Summary of the method: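 Cell viability is measured as a cytotoxicity counter screen alongside the Caspase-Glo 3/7 readout in identical wells. Wild-type HepG2 cells are treated with test compounds for 16 hr at 37 C before CellTiter-Fluor addition and a 1-hr incubation.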

[8] = target: Nuclear receptor subfamily 1 group I member 2 (Homo sapiens) (UniProt O75469); experiment: Human pregnane X receptor (PXR) small molecule agonists, qHTS assay (AID 1346982); further: nearly all actives have a fitted effect of over 35% in size; further: potency means the concentration at half of the fitted maximal effect
Summary of the method: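 Cells: HepG2 stably carrying PXR-Luc. Medium held 5% charcoal-stripped FBS. Compounds in DMSO added after 5 hr plating, incubated 24 hr, then luminescence quantified with ONE-Glo.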

[9] = target: Cytochrome P450 2D6 (Homo sapiens) (UniProt P10635); experiment: Cytochrome P450 Family 2 Subfamily D Member 6 (CYP2D6) small molecule antagonists: luciferase reporter qHTS assay (AID 1671196); further: nearly all actives have a fitted effect of over 50% in size; further: potency means the concentration at half of the fitted maximal effect; on activity change, negative = inhibition: series mostly up to about 120 µM
Summary of the method: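 Enzyme and proluciferin substrate were first combined with test chemical for 10 min at room temperature. Adding NADPH regeneration solution started a 1 h reaction, stopped with luciferin detection reagent and read by luminescence 20 min later.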

[10] = target: Cytochrome P450 2C19 (Homo sapiens) (UniProt P33261); experiment: Cytochrome P450 Family 2 Subfamily C Member 19 (CYP2C19) small molecule antagonists: luciferase reporter qHTS assay (AID 1671197); further: nearly all actives have a fitted effect of over 65% in size; further: potency means the concentration at half of the fitted maximal effect; on activity change, negative = inhibition: series mostly up to about 120 µM
Summary of the method: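 Inhibition of CYP2C19 was scored from loss of luminescence in a P450-Glo proluciferin substrate assay, NADPH-started and run 1 h at 37C, with ketoconazole as positive control.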

[11] = target: Cytochrome P450 2C9 (Homo sapiens) (UniProt P11712); experiment: Cytochrome P450 Family 2 Subfamily C Member 9 (CYP2C9) small molecule antagonists: luciferase reporter qHTS assay (AID 1671198); further: nearly all actives have a fitted effect of over 50% in size; further: potency means the concentration at half of the fitted maximal effect; on activity change, negative = inhibition: series mostly up to about 120 µM
Summary of the method: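 Enzyme-substrate mix preincubated with compound 10 min at room temperature; reaction started with NADPH regeneration solution, 1 h 37C. Luminescent luciferin product read after 20 min detection reagent.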

[12] = target: Cytochrome P450 1A2 (Homo sapiens) (UniProt P05177); experiment: Cytochrome P450 Family 1 Subfamily A Member 2 (CYP1A2) small molecule antagonists: luciferase reporter qHTS assay (AID 1671199); further: nearly all actives have a fitted effect of over 50% in size; further: potency means the concentration at half of the fitted maximal effect; on activity change, negative = inhibition: series mostly up to about 120 µM
Summary of the method: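 Compounds were incubated with CYP1A2 and a luminogenic proluciferin substrate for 10 min at room temperature before the reaction was started with NADPH regeneration solution. After 1 h, detection reagent was added and light output, proportional to CYP activity, was recorded.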

[13] = target: Voltage-gated inwardly rectifying potassium channel KCNH2 (Homo sapiens) (UniProt Q12809); experiment: Human Ether-a-go-go-Related Gene (hERG) channel small molecule antagonists: fluorescence cell-based qHTS assay (AID 1671200); further: nearly all actives have a fitted effect of over 50% in size; further: potency means the concentration at half of the fitted maximal effect;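 on activity change, negative = inhibition: hERG-expressing U2OS cells given a thallium stimulus after FluxOR II dye loading; series mostly up to about 77 µM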
Summary of the method: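 Kinetic two-minute fluorescence traces, sampled at 1 s, were collected following thallium stimulus of U2OS cells (1000 per well) that had been cultured overnight at 37 C and loaded with FluxOR II.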

[14] = target: Cytochrome P450 3A4 (Homo sapiens) (UniProt P08684); experiment: Cytochrome P450 Family 3 Subfamily A Member 4 (CYP3A4) small molecule antagonists: luciferase reporter qHTS assay (AID 1671201); further: nearly all actives have a fitted effect of over 50% in size; further: potency means the concentration at half of the fitted maximal effect; on activity change, negative = inhibition: series mostly up to about 120 µM
Summary of the method: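 Proluciferin-to-luciferin conversion by CYP3A4, NADPH-regenerated, 1 h RT; luminescence read as RLU. Ketoconazole as control.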

[15] = target: Nuclear receptor subfamily 1 group I member 2 (Rattus norvegicus) (UniProt Q9R1A7); experiment: Rat pregnane X receptor (rPXR) activation by small molecules, qHTS assay (AID 1346983); details: rPXR luciferase reporter cells, One-Glo luminescence, 24 h; active compounds read high; further: nearly all actives have a fitted effect of over 20% in size
Summary of the method: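 Luminescent readout (One-Glo luciferase, 30 min room temperature) followed 24 hr compound treatment at 37 C of rPXR cells plated 2,000 per well and preincubated 5hr; qHTS format with compounds delivered in DMSO.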

[16] = target: Nuclear receptor subfamily 1 group I member 2 (Homo sapiens) (UniProt O75469); experiment: CYP3A4 induction through human pregnane X receptor (PXR) by small molecules, qHTS assay (AID 1346984); further: nearly all actives have a fitted effect of over 40% in size
Summary of the method: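 Quantitative HTS in DPX-2 cells, i.e. HepG2 transfected with PXR response element and CYP3A4-promoter luciferase. Compounds in DMSO incubated 24hr at 37C; then P450-Glo CYP3A4 substrate, 3uM final, 3hr; One-Glo luminescence.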

[17] = target: Thyrotropin-releasing hormone receptor (Homo sapiens) (UniProt P34981); experiment: qHTS assay to identify small molecule antagonists of the thyrotropin-releasing hormone receptor (TRHR) signaling pathway (AID 1346877; active means well fitted inhibition curve with a large enough effect in the repeat runs, not every such curve was filed as active; further: series mostly up to about 51 µM)
Summary of the method: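 Antagonism is measured as suppression of the calcium response to 1 nM TRH in TRHR-HEK293 cells that have been dye-loaded for 2 h at 37 °C after overnight plating. Each compound is tested at 15 concentrations in triplicate.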

[18] = target: Thyrotropin-releasing hormone receptor (Homo sapiens) (UniProt P34981); experiment: qHTS assay to identify small molecule agonists of the thyrotropin-releasing hormone receptor (TRHR) signaling pathway (AID 1346891; calls by dose curve; further: series mostly up to about 58 µM)
Summary of the method: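 Screening of agonists relied on calcium signalling in HEK293 cells expressing human TRHR: dye loading 2 h at 37 °C preceded compound addition and a 3-min fluorescence time course.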

[19] = qHTS assay to identify small molecule agonists of the TGF-beta/Smad signaling pathway (AID 1346859; active means well fitted activation curve with a large enough effect in the signal ratio in the repeat runs, not every such curve was filed as active; the % refers to the signal ratio; further: series mostly up to about 77 µM)
Summary of the method: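 Each well held 4,000 SBE-bla HEK 293T cells incubated overnight before compound addition; 5 hr later the cleavable FRET substrate went on for 2 hr at room temperature, and fluorescence was read at two emissions.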
On the % scale 0 is the no-effect control and ±100 the full control effect.

Chain of Cytochrome P450 2D6 (Homo sapiens) (P10635 whole entry, looked up): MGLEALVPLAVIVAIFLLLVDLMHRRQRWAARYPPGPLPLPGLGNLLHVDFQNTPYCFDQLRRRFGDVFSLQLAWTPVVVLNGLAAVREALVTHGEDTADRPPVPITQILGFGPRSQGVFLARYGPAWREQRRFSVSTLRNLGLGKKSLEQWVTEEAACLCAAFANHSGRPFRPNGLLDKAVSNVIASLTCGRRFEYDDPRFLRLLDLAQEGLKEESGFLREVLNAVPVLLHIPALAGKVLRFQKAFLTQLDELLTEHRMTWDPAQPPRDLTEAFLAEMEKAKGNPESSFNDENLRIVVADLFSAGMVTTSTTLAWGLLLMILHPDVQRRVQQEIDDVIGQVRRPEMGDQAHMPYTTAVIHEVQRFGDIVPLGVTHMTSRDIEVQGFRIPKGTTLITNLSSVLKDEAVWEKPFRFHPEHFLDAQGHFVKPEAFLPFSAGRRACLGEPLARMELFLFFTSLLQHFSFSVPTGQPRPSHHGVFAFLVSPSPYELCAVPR
Chain of Cytochrome P450 1A2 (Homo sapiens) (P05177 whole entry, looked up): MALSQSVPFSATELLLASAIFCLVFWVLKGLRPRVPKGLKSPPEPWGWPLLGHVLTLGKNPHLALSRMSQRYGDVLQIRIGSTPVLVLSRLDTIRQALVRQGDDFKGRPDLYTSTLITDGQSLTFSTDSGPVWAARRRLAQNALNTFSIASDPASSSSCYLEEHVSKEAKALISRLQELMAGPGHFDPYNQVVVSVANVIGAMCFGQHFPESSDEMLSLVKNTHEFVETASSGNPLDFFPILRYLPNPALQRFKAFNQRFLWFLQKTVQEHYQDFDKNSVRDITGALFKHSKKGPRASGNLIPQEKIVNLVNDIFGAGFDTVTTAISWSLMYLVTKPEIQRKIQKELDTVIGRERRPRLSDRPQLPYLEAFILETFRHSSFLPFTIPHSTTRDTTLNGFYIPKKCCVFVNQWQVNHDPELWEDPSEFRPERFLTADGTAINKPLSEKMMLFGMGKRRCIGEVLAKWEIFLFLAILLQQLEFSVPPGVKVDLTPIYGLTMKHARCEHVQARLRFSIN
Chain of Thyrotropin-releasing hormone receptor (Homo sapiens) (P34981 whole entry, looked up): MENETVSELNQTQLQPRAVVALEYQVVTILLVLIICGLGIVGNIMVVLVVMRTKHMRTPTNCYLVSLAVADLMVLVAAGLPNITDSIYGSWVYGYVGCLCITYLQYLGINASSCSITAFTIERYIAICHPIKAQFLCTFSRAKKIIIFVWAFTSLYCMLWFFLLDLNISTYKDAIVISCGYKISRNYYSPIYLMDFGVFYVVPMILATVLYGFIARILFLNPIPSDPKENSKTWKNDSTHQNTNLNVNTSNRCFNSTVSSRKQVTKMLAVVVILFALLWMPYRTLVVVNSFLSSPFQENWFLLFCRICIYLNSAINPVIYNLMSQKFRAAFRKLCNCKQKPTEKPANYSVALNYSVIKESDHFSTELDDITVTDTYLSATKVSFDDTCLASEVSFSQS
Chain of Nuclear receptor subfamily 1 group I member 2 (Homo sapiens) (O75469 whole entry, looked up): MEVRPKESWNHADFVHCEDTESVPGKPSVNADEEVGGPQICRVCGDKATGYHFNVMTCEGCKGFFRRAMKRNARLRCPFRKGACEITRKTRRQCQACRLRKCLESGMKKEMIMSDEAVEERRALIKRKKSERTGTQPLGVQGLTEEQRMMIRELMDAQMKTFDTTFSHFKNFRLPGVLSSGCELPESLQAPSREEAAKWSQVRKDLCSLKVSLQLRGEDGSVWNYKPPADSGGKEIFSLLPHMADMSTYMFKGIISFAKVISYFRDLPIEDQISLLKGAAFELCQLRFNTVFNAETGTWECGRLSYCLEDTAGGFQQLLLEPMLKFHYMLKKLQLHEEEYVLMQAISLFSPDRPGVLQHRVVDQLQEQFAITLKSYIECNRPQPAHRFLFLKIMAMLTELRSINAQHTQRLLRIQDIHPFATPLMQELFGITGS
Chain of Cytochrome P450 2C9 (Homo sapiens) (P11712 whole entry, looked up): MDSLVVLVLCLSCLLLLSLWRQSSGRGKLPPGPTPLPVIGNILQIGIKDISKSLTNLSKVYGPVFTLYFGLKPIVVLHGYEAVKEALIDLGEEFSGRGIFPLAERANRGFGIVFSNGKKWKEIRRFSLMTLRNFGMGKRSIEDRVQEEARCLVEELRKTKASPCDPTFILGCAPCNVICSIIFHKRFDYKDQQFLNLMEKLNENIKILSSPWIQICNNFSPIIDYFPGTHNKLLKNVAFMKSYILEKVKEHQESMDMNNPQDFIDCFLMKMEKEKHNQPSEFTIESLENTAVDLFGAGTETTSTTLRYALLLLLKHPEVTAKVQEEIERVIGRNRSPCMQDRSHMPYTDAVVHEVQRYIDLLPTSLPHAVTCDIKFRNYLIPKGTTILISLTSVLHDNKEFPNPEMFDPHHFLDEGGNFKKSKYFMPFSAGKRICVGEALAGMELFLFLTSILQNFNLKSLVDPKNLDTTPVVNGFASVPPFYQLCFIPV
Chain of Nuclear receptor subfamily 1 group I member 2 (Rattus norvegicus) (Q9R1A7 whole entry, looked up): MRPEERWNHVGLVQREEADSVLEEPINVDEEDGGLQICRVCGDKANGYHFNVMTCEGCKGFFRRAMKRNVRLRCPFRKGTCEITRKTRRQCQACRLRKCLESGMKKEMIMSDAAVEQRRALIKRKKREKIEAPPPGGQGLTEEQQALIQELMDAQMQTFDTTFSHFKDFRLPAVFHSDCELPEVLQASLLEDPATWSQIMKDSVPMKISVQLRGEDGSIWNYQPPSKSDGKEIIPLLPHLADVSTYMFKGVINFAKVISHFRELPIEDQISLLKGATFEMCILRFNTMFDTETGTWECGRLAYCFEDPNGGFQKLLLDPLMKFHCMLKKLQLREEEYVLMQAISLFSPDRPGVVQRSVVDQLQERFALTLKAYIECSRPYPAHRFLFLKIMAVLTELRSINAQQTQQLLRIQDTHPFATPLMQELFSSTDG
Chain of Cytochrome P450 3A4 (Homo sapiens) (P08684 whole entry, looked up): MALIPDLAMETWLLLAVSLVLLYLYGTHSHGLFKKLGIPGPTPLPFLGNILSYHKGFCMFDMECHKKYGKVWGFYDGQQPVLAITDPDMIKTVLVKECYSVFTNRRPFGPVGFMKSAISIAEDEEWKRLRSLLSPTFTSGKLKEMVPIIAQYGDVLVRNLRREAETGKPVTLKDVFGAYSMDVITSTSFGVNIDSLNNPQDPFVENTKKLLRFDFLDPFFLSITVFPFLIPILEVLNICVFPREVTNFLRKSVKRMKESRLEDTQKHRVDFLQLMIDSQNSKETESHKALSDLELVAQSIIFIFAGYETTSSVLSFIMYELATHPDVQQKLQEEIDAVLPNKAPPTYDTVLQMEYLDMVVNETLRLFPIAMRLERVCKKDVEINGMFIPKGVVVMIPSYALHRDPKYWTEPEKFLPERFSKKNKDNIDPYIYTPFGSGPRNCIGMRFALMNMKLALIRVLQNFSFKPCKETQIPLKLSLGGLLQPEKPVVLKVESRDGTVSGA
Chain of Cytochrome P450 2C19 (Homo sapiens) (P33261 whole entry, looked up): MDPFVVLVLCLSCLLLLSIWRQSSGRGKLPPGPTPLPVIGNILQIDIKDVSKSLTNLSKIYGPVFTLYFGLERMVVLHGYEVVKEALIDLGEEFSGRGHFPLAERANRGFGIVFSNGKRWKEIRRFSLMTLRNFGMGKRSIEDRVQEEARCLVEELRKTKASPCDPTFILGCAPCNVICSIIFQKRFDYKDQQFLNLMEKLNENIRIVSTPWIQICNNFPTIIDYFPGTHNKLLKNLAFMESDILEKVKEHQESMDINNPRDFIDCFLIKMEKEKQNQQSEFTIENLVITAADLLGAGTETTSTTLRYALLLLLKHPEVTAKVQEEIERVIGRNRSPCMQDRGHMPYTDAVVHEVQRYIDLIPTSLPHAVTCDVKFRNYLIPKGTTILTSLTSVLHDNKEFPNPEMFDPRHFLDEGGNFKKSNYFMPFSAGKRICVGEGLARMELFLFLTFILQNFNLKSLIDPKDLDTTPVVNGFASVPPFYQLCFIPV
Chain of Voltage-gated inwardly rectifying potassium channel KCNH2 (Homo sapiens) (Q12809 whole entry, looked up): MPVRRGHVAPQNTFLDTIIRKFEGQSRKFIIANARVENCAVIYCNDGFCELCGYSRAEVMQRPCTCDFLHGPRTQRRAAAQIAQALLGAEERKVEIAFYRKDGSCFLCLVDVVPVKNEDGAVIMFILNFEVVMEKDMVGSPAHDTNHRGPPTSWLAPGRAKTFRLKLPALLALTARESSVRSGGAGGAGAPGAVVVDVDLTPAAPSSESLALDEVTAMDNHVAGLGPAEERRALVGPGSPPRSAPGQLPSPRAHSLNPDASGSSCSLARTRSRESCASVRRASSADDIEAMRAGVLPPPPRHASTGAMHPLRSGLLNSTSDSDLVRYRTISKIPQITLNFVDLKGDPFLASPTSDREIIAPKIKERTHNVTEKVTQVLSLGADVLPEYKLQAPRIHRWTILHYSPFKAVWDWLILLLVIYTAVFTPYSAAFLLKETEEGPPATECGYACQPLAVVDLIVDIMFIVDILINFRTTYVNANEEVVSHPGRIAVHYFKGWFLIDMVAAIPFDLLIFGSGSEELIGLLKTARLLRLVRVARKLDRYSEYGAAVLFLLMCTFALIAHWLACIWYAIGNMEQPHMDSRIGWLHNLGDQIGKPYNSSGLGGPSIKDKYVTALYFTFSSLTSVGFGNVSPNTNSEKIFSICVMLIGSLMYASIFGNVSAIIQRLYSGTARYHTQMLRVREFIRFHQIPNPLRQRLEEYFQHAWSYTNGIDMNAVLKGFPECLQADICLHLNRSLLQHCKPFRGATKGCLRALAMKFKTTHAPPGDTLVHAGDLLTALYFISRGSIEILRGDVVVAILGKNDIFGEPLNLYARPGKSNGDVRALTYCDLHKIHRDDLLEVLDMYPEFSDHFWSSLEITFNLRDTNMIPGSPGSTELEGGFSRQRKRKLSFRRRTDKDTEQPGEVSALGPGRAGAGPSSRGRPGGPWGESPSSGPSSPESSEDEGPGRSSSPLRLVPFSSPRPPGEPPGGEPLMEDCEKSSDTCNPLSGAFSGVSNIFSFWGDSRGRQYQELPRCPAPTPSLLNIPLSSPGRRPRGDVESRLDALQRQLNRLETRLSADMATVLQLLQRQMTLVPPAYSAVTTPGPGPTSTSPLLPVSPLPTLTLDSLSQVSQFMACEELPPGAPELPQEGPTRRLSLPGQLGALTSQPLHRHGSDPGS

C=C(C)C1CC=C(C)C(=O)C1 (configuration not stated)
inactive: outcome [1] | outcome [2] | outcome [3] | outcome [4] | Potency [5] | outcome [6] | outcome [7] | Potency [8] | Potency [9] | Potency [10] | Potency [11] | Potency [12] | Potency [13] | Potency [14]

O=S(=O)(O)c1ccc2c(N=Nc3ccc(S(=O)(=O)O)c4ccccc34)c(O)c(S(=O)(=O)O)cc2c1
inactive: viability change, negative = cytotoxic [1] 5.53% [at 6.97 µM] | activity change, negative = cytotoxicity [2] 12.6% [at 6.97 µM] | caspase activation [4] -0.326% [at 8.39 µM] | caspase-3/7 activation [6] -0.308% [at 8.39 µM] | activation [8] 1.28% [at 8.39 µM] | max activation [15] -9.86% | Potency [16] | activity change, negative = inhibition [9] -11.1% [at 10.5 µM] | activity change, negative = inhibition [10] -14.2% [at 10.5 µM] | activity change, negative = inhibition [11] -3.9% [at 10.5 µM] | activity change, negative = inhibition [12] -17.3% [at 10.5 µM] | activity change, negative = inhibition [13] 1.92% [at 6.97 µM] | activity change, negative = inhibition [14] 1.51% [at 10.5 µM]

C=C(C)[C@@H]1CC=C(C)C(=O)C1
inactive: outcome [1] | outcome [2] | outcome [3] | outcome [4] | Potency [5] | outcome [6] | outcome [7] | Potency [8] | Potency [9] | Potency [10] | Potency [11] | Potency [13] | Potency [14]

CC(C)OC(=O)OCOP(=O)(CO[C@H](C)Cn1cnc2c(N)ncnc21)OCOC(=O)OC(C)C
inactive: outcome [1] | outcome [2] | outcome [3] | Potency [5] | outcome [6] | outcome [7] | Potency [8] | max activation [15] -6.83% | Potency [16] | Potency [9] | Potency [10] | Potency [13]

CCC/C=C(\C=O)CC
active: Potency [10] 39.9 µM | Potency [11] 63.3 µM | Potency [14] 39.9 µM
inactive: outcome [1] | outcome [2] | outcome [17] | outcome [18] | outcome [3] | outcome [4] | Potency [5] | outcome [6] | outcome [7] | Potency [9] | Potency [13]

COc1cc2c(cc1OC)CN(C(=O)[C@H](C)N[C@@H](CCc1ccccc1)C(=O)O)[C@H](C(=O)O)C2
inactive: outcome [1] | outcome [2] | outcome [17] | outcome [18] | outcome [3] | outcome [4] | Potency [5] | outcome [7] | Potency [8] | Potency [9] | Potency [10] | Potency [11] | Potency [12] | Potency [13] | Potency [14]

CCOC(CN1CCN(CC(C)C(=O)c2ccccc2)CC1)c1ccccc1 (configuration not stated)
active: Potency [8] 14.6 µM | Potency [9] 0.213 µM | Potency [13] 10.4 µM
inactive: viability change, negative = cytotoxic [1] -0.107% [at 15.8 µM] | activation [19] -2.36% [at 15.8 µM] | activity, negative = inhibition [17] -3.1% [at 10.5 µM] | activation [18] 0.148% [at 11.8 µM] | activity change, negative = cytotoxicity [3] -0.628% [at 19 µM] | caspase activation [4] 0.292% [at 19 µM] | activity change, negative = cytotoxicity [5] 0.23% [at 19 µM] | caspase-3/7 activation [6] 0.336% [at 19 µM] | activity change, negative = cytotoxicity [7] -1.17% [at 19 µM] | max activation [15] 1.41% | activity change, negative = inhibition [12] 12.6% [at 23.6 µM] | activity change, negative = inhibition [14] 51.9% [at 23.6 µM]

OC[C@H]1O[C@@H](O[C@@H]2[C@@H](CO)O[C@](O)(CO)[C@H]2O)[C@H](O)[C@@H](O)[C@H]1O
inactive: outcome [1] | outcome [2] | outcome [18] | outcome [3] | outcome [4] | Potency [5] | outcome [7] | Potency [8] | max activation [15] -1.58% | Potency [16] | Potency [9] | Potency [10] | Potency [12] | Potency [13] | Potency [14]

O=Cc1cc2ccccc2o1
active: Potency [12] 31.7 µM
inactive: outcome [1] | outcome [2] | outcome [18] | outcome [3] | outcome [4] | Potency [5] | Potency [8] | Potency [9] | Potency [13] | Potency [14]

CCCC(=O)OC/C=C(\C)CCC=C(C)C
inactive: outcome [1] | outcome [2] | outcome [3] | outcome [4] | Potency [5] | outcome [6] | outcome [7] | Potency [8] | Potency [10] | Potency [14]

CCC(C)OC(C)CC (configuration not stated)
inactive: outcome [1] | outcome [2] | outcome [3] | outcome [4] | Potency [5] | outcome [6] | outcome [7] | Potency [8] | Potency [9] | Potency [10] | Potency [11] | Potency [12] | Potency [14]

CCCCCCCCCOC(=O)CCCCC(=O)OCCCCCCC
inactive: outcome [1] | outcome [2] | outcome [17] | outcome [18] | outcome [3] | outcome [4] | Potency [5] | outcome [6] | outcome [7] | Potency [8] | Potency [9] | Potency [10] | Potency [11] | Potency [13] | Potency [14]

CCOC(=O)CC1(C)OCC(C)O1 (configuration not stated)
inactive: outcome [1] | outcome [2] | outcome [18] | outcome [3] | Potency [5] | outcome [6] | outcome [7] | Potency [8] | Potency [9] | Potency [10] | Potency [11] | Potency [13] | Potency [14]

O/N=C/C=N/O
active: Potency [9] 39.9 µM
inactive: outcome [1] | outcome [19] | outcome [17] | outcome [18] | outcome [3] | outcome [4] | Potency [5] | outcome [6] | outcome [7] | Potency [8] | Potency [10] | Potency [11] | Potency [12] | Potency [13] | Potency [14]

CC(CO)(CO)CO
inactive: outcome [1] | outcome [2] | outcome [17] | outcome [18] | outcome [3] | outcome [4] | Potency [5] | outcome [6] | outcome [7] | Potency [8] | Potency [11] | Potency [13] | Potency [14]

CC(=O)Nc1ccc(OC(=O)c2ccccc2OC(C)=O)cc1
inactive: outcome [1] | outcome [19] | outcome [17] | outcome [18] | outcome [3] | outcome [4] | Potency [5] | outcome [6] | outcome [7] | Potency [8] | max activation [15] 1.26% | Potency [16] | Potency [11] | Potency [13] | Potency [14]
